Sampled rows, rich in hits. Any-hit rate of the full collection: about 4.1%.
TWEAK Fn14 block = inhibitors of TWEAK-Fn14 interaction signaling. inhibition, % at 10 µM. AID 1159606. TWEAK-stimulated Fn14 reporter cells, luciferase luminescence, 8 h. actives 2% (n = 360,000); in the data active = inhibition above about 50%
TRPM1 prom inh = MITF TRPM1 promoter inhibition in SK-MEL-5 cells | actives 0.83% (n = 330,000) | SK-MEL-5 TRPM1 promoter luciferase, 24 h | inhibition, % at 12.5 µM;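 active = mean inhibition across replicates of 60% or more, whatever share of single replicates reaches that level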
TROY signal inh = blocks TROY-dependent signaling in reporter cells; Q293 LMP1-TROYcd NF-kB luciferase reporter, 4 h; inhibition, % at 10 µM; actives 0.98% (n = 360,000);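 active = compounds whose plate-normalised and pattern-corrected inhibition of the luciferase reporter signal at the single screening dose is 50% or more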
Shn3 inh set2 = Schnurri-3 reporter inhibition in Clone20 osteoblasts; Clone20 osteoblast Shn3 3'UTR firefly luciferase, 24 h; inhibition, % at 12.5 µM; actives 0.52% (n = 360,000); AID 588674;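 active = mean inhibition of at least 75% with every replicate also reaching 75%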;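 note: 0% = median of neutral control wells and 100% = pilot-screen positive control compound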
LMP1 NFkB inh = inhibitors of Epstein-Barr LMP1-induced NF-kappaB reporter. LMP1-induced NF-kappaB luciferase reporter cells, luminescence. inhibition, % at 12.5 µM. actives 0.69% (n = 350,000); in the data active = inhibition above about 41%;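 note: 0% = neutral control wells and 100% = reference inhibitor control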
Peg3 promoter = reduces Peg3 promoter-driven luciferase expression in HeLa | actives 1.7% (n = 360,000) | HeLa PEG-Prom luciferase reporter, luminescence, overnight | inhibition, % at 20 µM | AID 588405;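 active = inhibition of at least 50% at 20 µM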
The depositor's hits bear a star; nt = no result given.

SMILES | TWEAK Fn14 block | TRPM1 prom inh | TROY signal inh | Shn3 inh set2 | LMP1 NFkB inh | Peg3 promoter
NC(=O)c1ccc2c(c1)OCCO2 | 16 | 1 | nt | 7 | 1 | 21
COc1ccc(CCNC(=O)C(=O)NCC2CCCN2S(=O)(=O)c2ccccc2)cc1 (stereo not drawn) | -18 | 1 | 51* | 26 | 8 | 39
COc1ccc2sc(NC(=O)c3ccco3)nc2c1 | 70* | 0 | 42 | 9 | 27 | -55
O=C(Nc1cccc(O)c1)C(Cc1ccccc1)N1C(=O)c2cccc3cccc(c23)C1=O (stereo not drawn) | -25 | -6 | 10 | -5 | -7 | 66*
CN(C)S(=O)(=O)c1ccc(C(=O)Nc2nnc(SCC(=O)N3CCOCC3)s2)cc1 | 2 | nt | -11 | -1 | 17 | -9
Cc1ccccc1Nc1nc(N)nc(CSc2nc3ccccc3c(=O)n2C)n1 | 66* | 5 | 44 | 65 | 11 | 29
COc1ccc(O)c(/C=N/c2nc3ccccc3n2C)c1 | 8 | -16 | 11 | 9 | 90* | 43
CC(O)c1cccc(-c2ccc(CN3C[C@]4(CO)O[C@@H](CO)C[C@@H]4S3(=O)=O)cc2)c1 (stereo partly drawn) | -12 | -3 | -10 | -4 | -6 | 6
COc1ccc(CN2[C@@H](CC(C)=O)c3ccc(/C=C/C(C)=O)cc3S2(=O)=O)cc1 | 23 | 28 | 10 | 16 | 2 | 106*
CCOC(=O)C1CCN(S(=O)(=O)c2cccc3nonc23)CC1 | 0 | -2 | 5 | 4 | -2 | 0
NC(c1ccccc1)c1csc(NC(=O)Nc2ccccc2Oc2ccccc2)n1 (stereo not drawn) | -1 | nt | -1 | -9 | nt | 82*
CCc1ccc(C(=O)COC(=O)c2cccs2)cc1 | 3 | -76 | 6 | -22 | -25 | -182
COc1ccc2cc1Oc1ccc(cc1)C[C@H]1c3cc(c(OC)cc3CCN1C)Oc1c(OC)c(OC)cc3c1[C@H](C2)N(C)CC3 | -29 | 95* | -7 | 38 | -12 | 93*
Cc1ccc2oc(C(Cl)(Cl)Cl)cc(=O)c2c1 | 64* | 67* | 11 | 42 | 3 | 63*
CC(C)c1ccc(/C=N/NC(=O)c2ccccn2)cc1 | 77* | -4 | 46 | nt | 30 | -39
O=C(NCc1ccccc1)c1nc(S(=O)(=O)Cc2ccccc2)ncc1Cl | 82* | 49 | 70* | 94* | -14 | 105*
Cc1cnc(NC(=O)CCCc2nc3ccccc3s2)s1 | -1 | 14 | -12 | -47 | -320 | 98*
COc1ccc(C(CCN2CCCC(C)C2)c2c(OC)cc(OC)c3c(-c4ccccc4)cc(=O)oc23)cc1 (stereo not drawn) | -21 | 42 | -8 | 13 | 0 | 65*
COc1ccc(O)c(/C=N/n2c(-c3ccco3)csc2=Nc2cccnc2)c1 | -4 | -5 | -72 | 6 | 11 | -13
Cc1ccc(S(=O)(=O)NCCC(=O)OCC(=O)N(Cc2ccccc2)C(C)(C)C)cc1 | 0 | -4 | 9 | 0 | 2 | -6
COc1cc2cc(C(=O)N/N=C/c3ccccc3Cl)[nH]c2cc1OC | 52* | -16 | -28 | 37 | 13 | 19
COc1ccc(-c2nc(NC(=O)C3CC(=O)N(c4ccc5c(c4)OCCO5)C3)sc2C)cc1 (stereo not drawn) | 82* | 46 | 48 | 85 | 39 | -1
CN(C)CCn1c(=O)n(Cc2ccccc2)c(=O)c2c3c(sc21)CCCCC3 | 23 | 7 | 7 | 14 | 3 | 10
Cc1nc2c(-c3ccccc3)cnn2c(N)c1-c1ccccc1 | 98* | 6 | 77* | 16 | 3 | 40
Cn1cc(C(=O)CCl)c2ccccc21 | 32 | 83* | 0 | 14 | -2 | 50*
SMILES | TWEAK Fn14 block | TRPM1 prom inh | TROY signal inh | Shn3 inh set2 | LMP1 NFkB inh | Peg3 promoter
O=C(Nc1c(Cl)cc2c(c1Cl)Cc1cc([N+](=O)[O-])ccc1-2)C(Cl)Cl | 9 | -15 | 14 | 95* | -30 | -4
CCOC(=O)C1CCN(S(=O)(=O)Cc2ccccc2)C1=O (stereo not drawn) | 0 | -1 | 22 | -3 | 43* | 2
COc1cc(OC)nc(C(NC(=O)C2CCN(Cc3ccc(N(C)C)cc3)CC2)c2ccc(F)cc2)n1 (stereo not drawn) | -1 | nt | -10 | -22 | nt | 6
Cc1cc(NC(=O)COC(=O)C2CCN(S(=O)(=O)c3c(Cl)cccc3Cl)CC2)no1 | 92* | -3 | nt | 5 | -5 | 13
CCOC(=O)C1CCCN(S(=O)(=O)c2ccc(-c3cc(C)no3)s2)C1 (stereo not drawn) | -14 | 0 | 1 | 15 | 0 | -6
CCCCCc1c2c(cc(O)c1C(=O)O)OC(=O)c1cc(C(=O)CCCC)c(OC)cc1O2 | 29 | -6 | -11 | -1 | 4 | 19
Cc1cc(Nc2cccc(Cl)c2)nc(N2CCOCC2)n1 | 92* | -11 | 91* | -13 | -36 | 3
CN(C(=O)c1cccc(NC(=O)Cc2ccc(NC(=O)C3CCN(S(=O)(=O)c4cccc([N+](=O)[O-])c4)CC3)cc2)c1)C1CC1 | -9 | -8 | 5 | -6 | -10 | 4
CCc1nn(C(CC)C(=O)NCCc2ccc(OC)cc2OC)c(=O)c2cc3occc3n12 (stereo not drawn) | -13 | -4 | -17 | -4 | 7 | 8
COc1ccccc1N(C)S(=O)(=O)c1ccc(C)c(C(=O)NC(C)c2ccccn2)c1 (stereo not drawn) | 1 | 8 | -5 | -6 | -4 | -1
CCc1ccc(-c2cc(C)no2)cc1S(=O)(=O)N1CCN(c2ccccn2)CC1 | -5 | 1 | 50* | 13 | -1 | 9
O=C(CCc1ccccc1)NC(=S)Nc1ccccc1[N+](=O)[O-] | -19 | -9 | -29 | -7 | 14 | -12
CC(C)CNC(=O)c1c(N)n(/N=C/c2ccccn2)c2nc3ccccc3nc12 | 11 | 3 | 5 | -5 | -3 | 54*
Cc1ccc(C)c(Cn2c(O)c(N=NC(=S)Nc3ccccc3F)c3ccccc32)c1 | 3 | 21 | 14 | 55 | 45* | 26
CN(C)S(=O)(=O)c1ccc(NC(=O)c2ccccn2)cc1 | 16 | -47 | -7 | -59 | -9 | -176
Nc1ccccc1SC(CC(=O)c1ccccc1)c1ccccc1 (stereo not drawn) | 1 | nt | -47 | -9 | -21 | -91
CCc1ccc(/C=C2/SC(=S)N(CCCC(=O)Nc3ccccc3C(=O)O)C2=O)cc1 | 33 | 27 | 75* | 9 | 2 | 34
COC(=O)c1cc(NC(=O)CN(c2cccc(OC)c2)S(=O)(=O)c2ccccc2)ccc1Cl | 51* | 2 | 35 | 60 | -8 | 47
CC1CCCC(NC(=O)COC(=O)CN2C(=O)C3CCCCC3C2=O)C1C (stereo not drawn) | 50* | 21 | 11 | -6 | -12 | 1
Cc1cc(C)nc(N2CCN(C(=O)CCC(=O)Nc3nnc(C(C)C)s3)CC2)n1 | -17 | -7 | -21 | -8 | -11 | -15
COc1ccc(NC(=O)N2CCCC(c3nc(-c4ccc(OC)cc4)no3)C2)cc1 (stereo not drawn) | 36 | -4 | 33 | 7 | 9 | -122
Cc1ccc(S(=O)(=O)c2c(N)n(CCCN(C)C)c3nc4ccccc4nc23)cc1 | 11 | 6 | 2 | -1 | 19 | 31
COc1ccc2nc(NC(=S)NC(=O)c3ccco3)sc2c1 | 49 | -69 | 51* | -89 | -3 | -307

Source: PubChem BioAssay
